# Data reported in PubChem BioAssay (Tox21).
# Records with an inconclusive call do not appear. Unmarked numbers belong to inactive results. Calls come from the whole dose curve; as a rule, active = well fitted cell-killing curve with a large enough effect in the repeat runs (not every such curve was filed as active); inconclusive = weak or mixed curves, or effect the other way; inactive = no such curve, though single readings can be large or run the other way.
# Experiment: qHTS assay to identify small molecule antagonists of the farnesoid-X-receptor (FXR) signaling pathway - cell viability counter screen (AID 743221); note: nearly all actives have a fitted effect of over 50% in size
# Conditions: FXR-bla HEK293T viability, CellTiter-Glo luminescence, 16 h; series mostly up to 62.6 µM; activity change, negative = cytotoxicity: at the top concentration
# Excerpt: National Center for Advancing Translational Sciences [NCATS]
# NIH Chemical Genomics Center [NCGC]
# U.S. Environmental Protection Agency [EPA]
# National Institutes of Environmental Health Sciences [NIEHS]
# National Toxicology Program [NTP]
# U.S. Food and Drug Administration [FDA]
# The farnesoid-X-receptor (FXR), a nuclear hormone receptor, is highly expressed in liver, intestine, kidney and adrenal cortex. Natural ligands of FXR are the bile acids (Cholic acid, Chenodeoxy cholic acid etc). FXR is an important regulator of diverse metabolic pathways, including the bile acid homeostasis, lipid and glucose metabolisms. FXR regulates the expression of target genes by binding either as a monomer or as a heterodimer with the retinoid X receptor (RXR). Numerous studies have reported that FXR exerts protective function during cholestasis, diabetes, liver regeneration, and cancer. To identify compounds that inhibit FXR signaling, GeneBLAzer FXR-UAS-bla HEK 293T cell line (Invitrogen, Carlsbad, CA) containing a beta-lactamase reporter gene under the control of a UAS response element was used to screen the Tox21 10K compound library. The cytotoxicity of the Tox21 compound library against the FXR-bla cell line was tested in parallel by measuring the cell viability using CellTiter-Glo assay in the same wells.
# Tox21 Assay Protocol Summary:
# FXR-bla cells were dispensed at 5000 cells/5uL/well in 1536-well black wall/clear bottom plates using a Multidrop Combi (Thermo Fisher Scientific, Waltham, MA) dispenser. After the assay plates were incubated at 37 C and 5% CO2 for 5 h, 23 nL of compounds dissolved in DMSO, positive controls or DMSO only was transferred to the assay plate by a Pintool station (Kalypsys, San Diego, CA), followed by addition of 1 uL Chenodeoxycholic acid (50 uM, final concentration in the wells). The assay plates were incubated at 37C for 16 h. After 1 uL of LiveBLAzerTM B/G FRET substrate was added using a Bioraptr Flying Reagent Dispenser (FRD) workstation (Beckman Coulter, Indianapolis, IN), the plates were incubated at room temperature for 2 h, and fluorescence intensity was measured by an Envision plate reader (PerkinElmer, Shelton, CT). For cell viability readout that measures cytotoxicity, 4uL/well of CellTiter-Glo reagent was added into the assay plates using a Bioraptr FRD. After 30 min incubation at room temperature, the luminescence intensity in the plates was measured using a ViewLux plate reader (PerkinElmer).
# % is set by controls: 0 for no effect and ±100 for the full control effect.
row,Structure (SMILES),"activity change, negative = cytotoxicity"
1,O=S(=O)(O)CCO,-1.05% [at 81.1 µM]
2,COc1cccc2sc(N)nc12,-14.5% [at 81.1 µM]
3,Cc1ccc(S(=O)(=O)NC(=O)NC2CCCCCCC2)cc1,15.4%
4,Nc1ccc(/C=C/c2ccc(N)cc2S(=O)(=O)O)c(S(=O)(=O)O)c1,5.38% [at 0.55 µM]
5,Cc1ccc(C(=O)C(=O)O)cc1C,-3.85%
6,C1=C\CC/C=C\CC/1,-1.95% [at 81.1 µM]
7,C[C@@H]1C[C@H]2[C@@H]3C[C@H](F)C4=CC(=O)C=C[C@]4(C)[C@@]3(F)[C@@H](O)C[C@]2(C)[C@@]1(O)C(=O)CO,13.6%
8,Nc1c(NC/C=C\COc2cc(CN3CCCCC3)ccn2)c(=O)c1=O,4.03% [at 29.1 µM]
9,c1ccc(CNc2ncnc3nc[nH]c23)cc1,-4.63%
10,C=CCOc1cc(Cl)ccc1C(=O)NCCN(CC)CC,2.82%
11,C[C@H]1O[C@H](O[C@H]2[C@H](O)[C@@H](O)[C@@H](O[C@H]3[C@H](O)[C@@H](O)[C@H](O)O[C@@H]3CO)O[C@@H]2CO)[C@H](O)[C@@H](O)[C@@H]1N[C@H]1C=C(CO)[C@@H](O)[C@H](O)[C@H]1O,3.81%
12,COc1cc([N+](=O)[O-])ccc1N,15.7%
13,CCCCCCCCOC(C)=O,-15%
14,CC(=O)Nc1ncc([N+](=O)[O-])s1,9.73%
15,CCCCOC(=O)C(C)OC(=O)CCC (stereo not given),9.9%
16,O=S(=O)(O)c1cc(O)ccc1O,22.8%
17,Cc1cc(C)cc([N+](=O)[O-])c1,6.62% [at 81.1 µM]
18,O=C(O)c1ccc(OCCN2CCCCC2)cc1,21.8%
19,Nc1ccnc(=O)[nH]1,4.47%
20,CCNC(=O)NCCCOc1cccc(CN2CCCCC2)c1,0.0702%

row,Structure (SMILES),"activity change, negative = cytotoxicity"
1,COCCOCCOCCOC,7.97%
2,c1ccccc1,-1.77%
3,C=CCOCC(O)CCl (stereo not given),1.26%
4,O=C1OC(=O)c2cc(Oc3ccc4c(c3)C(=O)OC4=O)ccc21,4.28%
5,CC(=O)c1ccc2c(c1)CCCC2,-6.94%
6,CCc1nccnc1C,3.91%
7,O=CN1CCOCC1,9%
8,CCCCCCCCCCCCCCCCCCN(C)C,7.36%
9,CC(C)C(=O)Nc1cccc(C(F)(F)F)c1,-0.836%
10,Cc1nc2n(c(=O)c1CCN1CCC(C(=O)c3ccc(F)cc3)CC1)CCS2,0.913%
11,NC(=O)NNC(N)=O,13.2%
12,CCCOCCOCCOCCO,19%
13,CCCCCC1CCCC(=O)O1 (stereo not given),-18.3%
14,COc1cc(C=O)ccc1OC(=O)C(C)C,-0.925%
15,O=C(Oc1ccccc1C(=O)O)c1ccccc1O,-1.11%
16,O=C(Nc1cccc(C2=NCCN2)c1)Nc1cccc(C2=NCCN2)c1,0.222% [at 29.1 µM]
17,O=P(O)(O)OCC(O)CO (stereo not given),-0.588%
18,NC(Cc1c[nH]c2ccccc12)C(=O)O (stereo not given),-1.03%
19,O=C1NC2NC(=O)NC2N1 (stereo not given),0.538%
20,Cc1cccc(NC(=S)N(C)C)c1,-5.37%
